The results in this text go back to the supplement of paper PMC8728848.

This excerpt belongs to a sample that is enriched for the strongest signals.

Holding throughout (experiment): glycan array binding signal (z-score within array); higher = stronger binding
Details in all cases: glycan notation: IUPAC condensed, linker removed

Test [1] concerns the target GlcNAc(b1-3)Gal(b1-3)GalNAc. An outline of the steps:
(§1)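 Glycan array binding is given as a within-array Z-score, which can be read as non-binding when negative. The arrays, 3228 of them, came from the Consortium for Functional Glycomics database and were retained only where the protein sequence was available. Z-scores were averaged across arrays of the same protein sequence at different concentrations or buffers and across linkers.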

Test [2] deals with GlcNAc(b1-3)Gal(b1-4)GlcNAc(b1-3)Gal(b1-4)GlcNAc(b1-2)Man(a1-3)[GlcNAc(b1-3)Gal(b1-4)GlcNAc(b1-3)Gal(b1-4)GlcNAc(b1-2)Man(a1-6)]Man(b1-4)GlcNAc(b1-4)GlcNAc. An outline of the steps:
as §1

Test [3] deals with GlcNAc(b1-3)Gal(b1-4)GlcNAc(b1-3)Gal(b1-4)GlcNAc(b1-3)Gal(b1-4)GlcNAc(b1-2)Man(a1-3)[GlcNAc(b1-3)Gal(b1-4)GlcNAc(b1-3)Gal(b1-4)GlcNAc(b1-3)Gal(b1-4)GlcNAc(b1-2)Man(a1-6)]Man(b1-4)GlcNAc(b1-4)[Fuc(a1-6)]GlcNAc. An outline of the steps: as §1
The target in test [4] is GlcNAc(b1-6)Gal(b1-4)GlcNAc. In short, it runs like this:
as §1

The target in test [5] is Kdn(a2-3)Gal(b1-4)Glc. An outline of the steps:
as §1

In test [6] the target is Man(a1-2)Man(a1-3)[Man(a1-2)Man(a1-6)]Man. An outline of the steps:
as §1

Test [7] addresses Man(a1-2)Man(a1-3)[Man(a1-2)Man(a1-6)]Man(a1-6)[Man(a1-2)Man(a1-2)Man(a1-3)]Man. An outline of the steps:
as §1

Test [8] has as its target Man(a1-2)Man(a1-6)[Man(a1-3)]Man(a1-6)[Man(a1-2)Man(a1-2)Man(a1-3)]Man(b1-4)GlcNAc(b1-4)GlcNAc. An outline of the steps:
as §1

The target in test [9] is Man(a1-6)Man. An outline of the steps: as §1
The target of test [10] is Neu5Ac(a2-3)Gal(b1-4)Glc. An outline of the steps:
as §1

Test [11] concerns the target Neu5Ac(a2-3)Gal(b1-4)[Fuc(a1-3)]GlcNAc6S. An outline of the steps: as §1
Test [12] addresses Neu5Ac(a2-6)Gal(b1-3)GlcNAc(b1-3)[Gal(b1-4)GlcNAc(b1-6)]Gal(b1-4)Glc. In short, it runs like this:
as §1

Test [13] has as its target Neu5Ac(a2-6)Gal(b1-4)GlcNAc(b1-3)Gal(b1-4)GlcNAc(b1-3)Gal(b1-4)GlcNAc(b1-2)Man(a1-3)[Neu5Ac(a2-6)Gal(b1-4)GlcNAc(b1-3)Gal(b1-4)GlcNAc(b1-3)Gal(b1-4)GlcNAc(b1-2)Man(a1-6)]GalNAc. An outline of the steps: as §1
The target of test [14] is Neu5Ac(a2-8)Neu5Ac(a2-3)Gal(b1-4)Glc. An outline of the steps: as §1
The target in test [15] is Neu5Ac(a2-8)Neu5Gc(a2-3)Gal(b1-4)GlcNAc. An outline of the steps: as §1
Test [16] deals with Neu5Ac9Ac(a2-3)Gal(b1-4)GlcNAc. In short, it runs like this: as §1
Test [17] has as its target Neu5Gc(a2-3)Gal(b1-4)GlcNAc. An outline of the steps: as §1

B1: Si Bti9 1b-HA (Solanum lycopersicum) (protein)
chain: MFESRPRSVLSLGVFVILVYLSSVPLPVNSQCNRGCDLALASFYVWRGSNLTLISEMFSTSIADIVSYNNRDNIPNQDSVIAGTRINIPFRCDCLNDGEVLGHAFPYRVKSGDTYDLVARNYSDLTTAQWMMKFNSYPENNIPNTVNLSVVVNCSCGNSDVSKDFGLFVTYPVRAEDNLTSVASAANVSEDIIRRYNPAAVSILDIGQGIIYIPGRDRNGNFPPLPTSTDGLSGGAKAPLFFNPAFLYKVVELKLAGRSRTSGYPYDVPDYAGYPYDVPDYALEVLFQ
Take B1: the “glycan array binding signal (z-score)” value is -0.271 in test [1]; 2.7 in test [2]; 0.086 in test [3]; -0.32 in test [4]; -0.287 in [5]; -0.589 in [6]. In addition, the “glycan array binding signal (z-score)” value in [7] was -0.638; in test [8], -0.201; in test [9], 7.42; in test [10], 0.009; in [11], -0.438; in test [12] it was -0.236. Further, the “glycan array binding signal (z-score)” value was 2.19 in test [13]; 0.02 in [14]; -0.539 in test [15]; -0.425 in [16]; -0.219 in [17].
